Test results taken from PubChem BioAssay (NCI).
Where “and” joins values, the source holds several entries; their conditions need not be identical. Equal entries are not always repeated. Compounds without any hit were thinned out: in the full panel of roughly 83,000, 20% have a hit.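 96-well plates, one dose, 48 hours. Percent growth reported; active if below 10.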 Calls of active or inactive are those of the source.

tested on: MCF7 breast; test: NCI-60 one-dose screen, 48 h (100 = growth as untreated, 0 = no growth, -100 = all killed); conditions: 10 µM unless noted

SMILES | growth
CCCCCCCCCc1cc(=O)c2c(O)cc(O)cc2o1 | -86.1% [100 µM] (active) and -45.1% [100 µM] (active)
Cc1cc(-c2nc3ccccc3s2)ccc1N | 27.4% [100 µM] (inactive) and 5.42% [100 µM] (active)
O=c1c2ncn(C3CCCCO3)c2n(-c2ccccc2)c(=S)n1-c1ccccc1 (stereo unspecified) | 43.5% [100 µM] (inactive) and 61.3% [100 µM] (inactive)
COc1cc([N+](=O)[O-])c(OC)c2c(Nc3ccc(S(=O)(=O)O)c4cc(S(=O)(=O)O)cc(S(=O)(=O)O)c34)cc(C)nc12 | -88.5% [100 µM] (active) and -100% [100 µM] (active)
CC(C)(C)O/N=C/c1cc(NC(=S)c2ccsc2)ccc1Cl | -74.5% [100 µM] (active) and -71.7% [100 µM] (active)
O=[N+]([O-])c1cccc(-c2ncnc(-c3cccc([N+](=O)[O-])c3)n2)c1 | 55.1% [100 µM] (inactive) and 68.9% [100 µM] (inactive)
CC#CC#C/C=C1/C=CC2(CCCCO2)O1 (stereo unspecified) | 53.8% [100 µM] (inactive) and 0.753% [100 µM] (active)
Cc1c2c(c(O)c3c(O)cccc13)C(=O)C1(O)C(O)=C(C(=O)NCNc3ccc(C(N)=O)cn3)C(=O)C(N(C)C)C1C2 (stereo unspecified) | -81.9% [100 µM] (active) and -89.4% [100 µM] (active)
O=C1N(c2ccccc2)N=C2c3ccncc3C3=NN(c4ccccc4)C(=O)C123 (stereo unspecified) | 28.9% [100 µM] (inactive) and -33.6% [100 µM] (active)
Cc1cc2c3c(nc4ccccc42)C(=O)c2cccnc2-c3n1 | -74.8% [100 µM] (active) and -100% [100 µM] (active)
COc1c2c(c(OC)c3c1c(=O)c1ccccc1n3C)OCO2 | 9.09% [100 µM] (active)
CC(O)c1cc2c(s1)C(=O)c1ccsc1C2=O (stereo unspecified) | -56.8% [100 µM] (active) and -91.5% [100 µM] (active)
CC(=O)OC(C)c1cc2c(s1)C(=O)c1ccsc1C2=O (stereo unspecified) | -61.2% [100 µM] (active) and -98.9% [100 µM] (active)
C=C1CC(O)C2C(=C)C(=O)OC2C2C(C)C(=O)CC12 (stereo unspecified) | -76.9% [100 µM] (active) and -61.7% [100 µM] (active)
CC12CCC3c4cc(Br)c(O)c(Br)c4CCC3C1CCC2O (stereo unspecified) | 5.35% [100 µM] (active) and -48.4% [100 µM] (active)
Cc1ccnc2[nH]c(-c3ccc(F)cc3)cc(=O)c12 | 22.1% [100 µM] (inactive) and 5.04% [100 µM] (active)
